Compound activity as filed in PubChem.
HT1080 IDH1KD tx: toxicity to HT-1080 IDH1 knockdown cells (counter line); HT-1080 IDH1 knockdown viability, ATP luminescence, 48 h; Potency, µM (titrated, usually from 46.1 µM), usual class: cytotoxic; hit rate 2% among 360,000
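Assay cells: HT-1080 with IDH1 knockdown, 750 per well, RPMI/5% FBS. Exposure: 48 h at 37 °C following 2 h pre-incubation. Read: CellTiter-Glo luminescence; fitted concentration-response, curve class assigned.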
ELG1 repair inh: blocks ELG1-dependent DNA repair in HEK293T cells; HEK293T ELG1-luciferase reporter, luminescence, 16 h; DNA damage induced by 5-fluorouridine; Potency, µM (titrated, usually from 46.1 µM), hits mostly inhibitors; hit rate 2.3% among 330,000; AID 504467; further: nearly all actives have a fitted effect of over 55% in size
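DMSO vehicle served as the neutral condition. Each well held 2,000 cells given 5-fluorouridine plus compound; after 16 hr at 37 °C/5% CO2, ONE-Glo was added and luciferase measured 30 min later.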
HT1080-NT tox: kills 2HG-producing HT-1080-NT fibrosarcoma cells; HT-1080-NT fibrosarcoma viability, CellTiter-Glo ATP luminescence, 48 h; Potency, µM (top dose mostly 46.1 µM), usual class: cytotoxic; hit rate 1.6% among 360,000;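 further: NT is the 2HG producing partner of a matched IDH1 knockdown line; nearly all actives have a fitted effect of over 55% in size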
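750 cells/well, RPMI + 5% FBS; 2 h settle, compound pin-transfer, 48 h at 37 degrees C. CellTiter-Glo 10 min RT, luminescence. Normalized to DMSO and media-only wells.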
DT40 TDP1 CPT: DT40-hTDP1 cell growth loss with CPT. AID 686979. chicken DT40 Tdp1-/-;hTDP1 cells + 20 nM CPT, ATP luminescence, 48 h. Potency, µM (top dose mostly 46.2 µM), usual class: inhibitors. hit rate 12% among 420,000; further: nearly all actives have a fitted effect of over 55% in size
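Chicken DT40 Tdp1-/- cells stably complemented with human TDP1 were seeded at 400 cells/well in medium containing 20 nM camptothecin, exposed to pin-transferred compounds, and grown at 37 °C for at least 48 hr. Viability was read as ATP luminescence.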
IL-1B inflam inh: inflammasome signaling inhibition, IL-1 beta readout | THP-1 LPS/ATP IL-1B secretion, AlphaLISA, 16 h; active compounds read low | hit rate 4.7% among 360,000 | activity change, % at 57.5 µM | AID 743279; in the data active means activity change below about -50%; inconclusive means mostly about -30% to -49%
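Secreted IL-1B measured by AlphaLISA bead assay after 16 h compound exposure of THP-1 cells; compounds (final up to 57.5 uM) added 1 h before LPS (250 ng/mL) and ATP (1.25 mM) stimulation; lower signal means less secretion.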
DT40 TDP1 no CPT: qHTS for Inhibitors of human tyrosyl-DNA phosphodiesterase 1 (TDP1): qHTS in cells in absence of CPT. DT40 Tdp1-/- hTDP1 cells, no CPT, ATP luminescence, 48 h. Potency, µM (series often up to 46.2 µM), usual class: inhibitors. hit rate 15% among 420,000; further: nearly all actives have a fitted effect of over 55% in size
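Cells were dispensed at 400 per well, compounds added by pin tool, plates incubated ≥48 hr at 37 °C, then CellTiter-Glo added for 30 min at room temperature before luminescence reading. Line: DT40 Tdp1-/- complemented with hTDP1; camptothecin omitted.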
A number is an active result; [ ] = remark or other dose. The list is not random: actives were taken first. Their share in the collection is about 19%. Unless noted, the call rests on the fitted dose curve; in most records, active means well fitted curve in the direction sought with a large enough effect; inconclusive means small, poorly fitted or top-dose-only effect, or another doubt; inactive means no such curve, though single readings can be large; an effect the other way counts as inactive or inconclusive.

For Cc1cc(N(C)C)cc(C)c1N=Nc1cc[n+]([O-])cc1 the results were HT1080 IDH1KD tx inactive, HT1080-NT tox inactive, DT40 TDP1 CPT inconclusive, IL-1B inflam inh inactive and DT40 TDP1 no CPT inconclusive.
For O=C(C1CCN(c2ncnc3c2sc2cccc(F)c23)CC1)N1CCOCC1 the results were HT1080 IDH1KD tx inactive, ELG1 repair inh inactive, HT1080-NT tox inactive, DT40 TDP1 CPT 12µM, IL-1B inflam inh inactive and DT40 TDP1 no CPT 29µM.
For Cc1ccc(CNC(=O)c2nnc(Cc3cccc(F)c3)o2)cc1 the results were DT40 TDP1 CPT inactive and DT40 TDP1 no CPT inactive.
For O=c1c2c3c(sc2n(Cc2cc(=O)n4ccccc4n2)c(=O)n1-c1ccc(Cl)cc1)CCC3 the results were DT40 TDP1 CPT inactive and DT40 TDP1 no CPT inactive.
Screening CCOC(=O)c1nc(Nc2cc(C)cc(C)c2)c2ccccc2n1 returned HT1080 IDH1KD tx inactive, ELG1 repair inh inconclusive, HT1080-NT tox inactive, DT40 TDP1 CPT 18.4µM, IL-1B inflam inh inactive and DT40 TDP1 no CPT 20.6µM.
Screening CC(=O)N(Cc1ccccc1)C(CC(=O)NCc1ccccc1)C(=O)O (stereo unspecified) returned HT1080 IDH1KD tx inconclusive, HT1080-NT tox inactive, DT40 TDP1 CPT inactive, IL-1B inflam inh inactive and DT40 TDP1 no CPT inactive.
Screening O=C(O)CSC1CC(=O)N(c2ccc(Cl)cc2)C1=O (stereo unspecified) returned HT1080 IDH1KD tx inactive, ELG1 repair inh inactive, HT1080-NT tox inactive, DT40 TDP1 CPT inactive, IL-1B inflam inh inactive and DT40 TDP1 no CPT inactive.
`CCSc1nnc(NC(=O)CSc2nc3c(c(=O)n2CCOC)SC(C)C3)s1` (stereo unspecified) gave HT1080 IDH1KD tx inactive, ELG1 repair inh inactive, HT1080-NT tox inactive, DT40 TDP1 CPT 16µM, IL-1B inflam inh inactive and DT40 TDP1 no CPT 23µM.
For O=C(COc1ccc(-c2ccccc2)cc1)NNC(=O)Nc1ccc(F)cc1F the results were HT1080 IDH1KD tx inactive, ELG1 repair inh inactive, HT1080-NT tox inactive, DT40 TDP1 CPT inactive, IL-1B inflam inh inactive and DT40 TDP1 no CPT inactive.
For COc1ccc(CCNC(=O)Nc2nnc([C@@H]3C[C@H](O)[C@@H](CO)O3)s2)cc1OC the results were HT1080 IDH1KD tx inactive, HT1080-NT tox inconclusive, DT40 TDP1 CPT inactive, IL-1B inflam inh inactive and DT40 TDP1 no CPT inactive.
COc1ccc(N=C2S/C(=C\c3cc(C)n(C)c3C)C(=O)N2C)cc1 was read as HT1080 IDH1KD tx inactive, ELG1 repair inh inconclusive, HT1080-NT tox inactive, DT40 TDP1 CPT inconclusive, IL-1B inflam inh inactive and DT40 TDP1 no CPT 6.5µM.
Screening Cc1cccc(NC(=O)Cc2coc3ccc4ccccc4c23)n1 returned HT1080 IDH1KD tx 7.1µM, ELG1 repair inh inactive, HT1080-NT tox inconclusive, DT40 TDP1 CPT 10µM, IL-1B inflam inh inactive and DT40 TDP1 no CPT 16µM.
O=C(COC(=O)C1CC(=O)N(Cc2ccccc2)C1)c1ccc(F)cc1 (stereo unspecified) was read as HT1080 IDH1KD tx inactive, ELG1 repair inh inactive, HT1080-NT tox inactive, DT40 TDP1 CPT inactive, IL-1B inflam inh inactive and DT40 TDP1 no CPT inactive.
For c1ccc(N2CCN(Cc3ccc4c(c3)OCO4)CC2)nc1 the results were HT1080 IDH1KD tx inactive, HT1080-NT tox inactive, DT40 TDP1 CPT inactive, IL-1B inflam inh inactive and DT40 TDP1 no CPT inactive.
Cc1c(F)cccc1NS(=O)(=O)c1ccc(N2CCCC2=O)cc1 was read as HT1080 IDH1KD tx inactive, HT1080-NT tox inactive, DT40 TDP1 CPT inactive, IL-1B inflam inh inactive and DT40 TDP1 no CPT inactive.
`Cc1cccc(CCNC(=O)C2CCC(CNS(=O)(=O)c3cccs3)CC2)c1` (stereo unspecified) gave HT1080 IDH1KD tx inactive, ELG1 repair inh inactive, HT1080-NT tox inactive, DT40 TDP1 CPT inconclusive, IL-1B inflam inh inactive and DT40 TDP1 no CPT inconclusive.
For O=c1oc2ccccc2cc1-c1cn2ccccc2n1 the results were HT1080 IDH1KD tx 23µM, ELG1 repair inh inconclusive, HT1080-NT tox 26µM, DT40 TDP1 CPT inconclusive, IL-1B inflam inh inactive and DT40 TDP1 no CPT inconclusive.
Screening CC(C)S(=O)(=O)c1csc(NC(=O)Nc2ccc(Cl)cc2)c1 returned HT1080 IDH1KD tx inactive, ELG1 repair inh inconclusive, HT1080-NT tox inactive, DT40 TDP1 CPT 7.31µM, IL-1B inflam inh inconclusive and DT40 TDP1 no CPT 11.6µM.
Screening O=C(CC1Sc2ccccc2NC1=O)NNc1cc(Cl)ccc1Cl (stereo unspecified) returned HT1080 IDH1KD tx inconclusive, HT1080-NT tox inconclusive, DT40 TDP1 CPT inactive, IL-1B inflam inh inactive and DT40 TDP1 no CPT inactive.
For O=C(O)C(CCc1ccccc1)(Cc1ccccc1)C(=O)O the results were HT1080 IDH1KD tx inactive, HT1080-NT tox inconclusive, DT40 TDP1 CPT inactive, IL-1B inflam inh inactive and DT40 TDP1 no CPT inactive.
Screening C=CCn1c(=O)c2c(nc(Br)n2Cc2ccccc2Cl)n(C)c1=O returned HT1080 IDH1KD tx inactive, ELG1 repair inh inconclusive, HT1080-NT tox inactive, DT40 TDP1 CPT 18µM, IL-1B inflam inh inactive and DT40 TDP1 no CPT inconclusive.
Cc1ccc(Nc2nc(N)nc(CN3CCN(Cc4ccc5c(c4)OCO5)CC3)n2)cc1Cl was read as HT1080 IDH1KD tx inactive, ELG1 repair inh inconclusive, HT1080-NT tox inconclusive, DT40 TDP1 CPT inconclusive, IL-1B inflam inh inconclusive and DT40 TDP1 no CPT inconclusive.
Screening O=C(NCCCc1nc2ccccc2n1Cc1ccc(Cl)cc1)c1ccco1 returned DT40 TDP1 CPT inconclusive and DT40 TDP1 no CPT 16µM.
Screening Cc1cc2oc(C(=O)Nc3ccc(S(=O)(=O)N4CCCC(C)C4)cc3)cc(=O)c2cc1Cl (stereo unspecified) returned HT1080 IDH1KD tx inactive, ELG1 repair inh inactive, HT1080-NT tox inactive, DT40 TDP1 CPT inconclusive, IL-1B inflam inh inactive and DT40 TDP1 no CPT inconclusive.
For Cc1ccc(NC(=O)CN(c2ccc(Cl)cc2)S(=O)(=O)c2cc([N+](=O)[O-])ccc2Cl)c(C)c1 the results were HT1080 IDH1KD tx inactive, ELG1 repair inh inactive, HT1080-NT tox inconclusive, DT40 TDP1 CPT inconclusive, IL-1B inflam inh -79 and DT40 TDP1 no CPT 15µM.
`CC(=O)NC(c1ccc(F)c(F)c1)c1nc(-c2ccccc2)cs1` (stereo unspecified) gave HT1080 IDH1KD tx inactive, HT1080-NT tox inactive, DT40 TDP1 CPT inconclusive, IL-1B inflam inh inactive and DT40 TDP1 no CPT inconclusive.
CSc1ccc(C2Nc3cccc4cccc(c34)N2)cc1 was read as HT1080 IDH1KD tx inactive, ELG1 repair inh inactive, HT1080-NT tox inactive, DT40 TDP1 CPT 14.6µM, IL-1B inflam inh inactive and DT40 TDP1 no CPT inconclusive.
